Screening data: PubChem, National Center for Advancing Translational Sciences (NCATS)
This is a sample that favours compounds with a hit; in the whole collection about 7.5% have one here.
Luc counter: blocks Kinase-Glo luciferase, a counter-screen artifact; Q27757; Kinase-Glo luciferase, ATP luminescence, 8 min; actives 0.28% (n = 200,000); Potency, µM (doses to about 38.3 µM), for the others: top-dose activity change, negative = inhibition, actives largely listed as inhibitors; further: on the % scale 0 is the no-effect control and ±100 the full control effect; nearly all actives have a fitted effect of over 60% in size
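Kinase-Glo luciferase light output from ATP and luciferin was measured with 10 uM ATP, within the enzyme's linear range. Buffer: 50 mM imidazole pH 7.2, 50 mM KCl, 7 mM MgCl2, 0.01% Tween 20, 0.05% BSA; luminescence read after 8 min at ambient temperature.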
NPC1 prom act: activates the NPC1 promoter; Huh7 NPC1 promoter luciferase reporter, 24 h; Potency, µM (series often up to 9.22 µM), without a hit: at the highest dose activation, actives largely listed as activators; actives 2.4% (n = 320,000); further: % of control where 0% means no effect; nearly all actives have a fitted effect of over 60% in size
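Stably transfected Huh7 (NPC1 promoter→luciferase), 1500 cells/well in Opti-MEM + 10% FBS, 2 h settle, then compound 24 h at 37 °C. Luminescence after 10 min with Amplite reagent.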
Rab9 promoter act: activates the Rab9 promoter; Potency, µM (highest dose often 9.22 µM), without a hit: at the top dose activation, negative = inhibition, actives largely listed as activators; actives 2.8% (n = 320,000); Huh7 Rab9 promoter-luciferase reporter, luminescence, 24 h; further: % of control where 0% means no effect; nearly all actives have a fitted effect of over 60% in size
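Rab9 promoter-driven luciferase in stably transfected Huh7 cells; 1500 cells/well rested 2 h, exposed to compound in DMSO for 24 h at 37 °C, 5% CO2. Luminescence read 10 min after adding luciferase reagent at ambient temperature.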
SMN2 splice up: enhancers of SMN2 splice variant expression. HEK293 SMN2-luciferase splicing reporter, luminescence, 30-36 h. Potency, µM (doses to about 46.1 µM), for the others: at the highest dose activity change, positive = activation, most hits filed as activators. actives 2.8% (n = 210,000); further: % of control where 0% means no effect; nearly all actives have a fitted effect of over 55% in size
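qHTS luciferase splicing reporter: luminescence rises when SMN2 exon 7 is included in transfected HEK293 cells. Compound exposure lasted 30-36 h at 37C, with 4.5 mM final sodium butyrate as control, followed by a ONE-Glo read.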
FLuc counter: inhibits or activates purified firefly luciferase, miR-21 counter-screen. P08659. purified FLuc, Km substrates, luminescence inhibition. Potency, µM (series often up to 57.5 µM), for the others: top-dose activity change, negative = inhibition, most hits filed as inhibitors. actives 6.9% (n = 360,000). AID 588342;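 further: plate controls were vehicle for no effect and reference inhibitor for full effect; nearly all actives have a fitted effect of over 55% in size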
Target sequence (P08659 whole entry, looked up): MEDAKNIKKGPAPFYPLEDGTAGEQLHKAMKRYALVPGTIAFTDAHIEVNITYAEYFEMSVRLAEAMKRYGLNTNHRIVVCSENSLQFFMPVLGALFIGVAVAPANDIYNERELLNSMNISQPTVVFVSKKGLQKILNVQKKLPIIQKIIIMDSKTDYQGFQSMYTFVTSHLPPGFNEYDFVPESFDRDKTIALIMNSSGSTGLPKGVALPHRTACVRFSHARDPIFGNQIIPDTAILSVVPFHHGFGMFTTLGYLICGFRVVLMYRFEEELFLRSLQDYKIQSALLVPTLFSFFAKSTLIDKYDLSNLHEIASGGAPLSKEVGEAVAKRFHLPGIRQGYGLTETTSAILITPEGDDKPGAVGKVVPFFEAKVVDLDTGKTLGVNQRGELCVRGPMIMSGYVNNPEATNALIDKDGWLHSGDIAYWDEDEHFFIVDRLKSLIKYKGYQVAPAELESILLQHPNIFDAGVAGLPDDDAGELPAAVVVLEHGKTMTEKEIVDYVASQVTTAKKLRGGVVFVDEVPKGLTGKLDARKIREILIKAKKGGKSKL
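Biochemical qHTS of compounds, final roughly 60 µM downward over six points, against 10 nM purified firefly luciferase using Km concentrations of substrates (10 uM D-luciferin, 10 uM ATP) in Tris acetate pH 7.5 buffer; luminescence output.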
ELG1 genotox: inducers of genotoxicity in HEK293T ELG1-luciferase cells; HEK293T ELG1-luciferase reporter, luminescence, 16 h; Potency, µM (highest dose often 46 µM), for the others: at the highest dose activity change, positive = activation, hits mostly activators; actives 1.3% (n = 330,000); further: % of control where 0% means no effect; nearly all actives have a fitted effect of over 60% in size
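Luminescence read-out: rising ELG1-luciferase signal, reflecting elevated ELG1 protein under genetic stress, flags genotoxic compounds. Cells were treated for 16 hr at 37 °C before ONE-Glo detection.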
An asterisk follows results filed as active; ? = inconclusive; . = no result given; [ ] = remark or other dose. The call rests on the fitted dose curve; in most records, active means well fitted curve in the direction sought with a large enough effect; inconclusive means small, poorly fitted or top-dose-only effect, or another doubt; inactive means no such curve, though single readings can be large; an effect the other way counts as inactive or inconclusive. Potency means the concentration at half of the fitted maximal effect.

SMILES	Luc counter	NPC1 prom act	Rab9 promoter act	SMN2 splice up	FLuc counter	ELG1 genotox
C/C(=N/NC(=O)c1ccc(Cn2cccn2)o1)c1cccc(NC(=O)c2ccncc2)c1	.	3%	-2%	.	?	-1%
CCSc1nnc(NC(=O)c2ccccc2C)s1	-7%	?	2.5µM*	10µM*	24µM*	?
COc1cccc(Cn2c(=O)c(CCc3ccccc3)nc3cnc(OC)nc32)c1	0%	.	.	-28%	.	.
CCSc1nnc(NC(=O)[C@H](C)NC(=O)c2ccccc2Cl)s1	0%	0%	-1%	2%	-12%	-2%
O=c1cnn(-c2ccccc2)c(-c2ccccc2)c1	-2%	27%	5%	-8%	11µM*	-7%
COc1cccc(-c2cc(C(=O)NC3CCCCC3)no2)c1	.	?	3.2µM*	.	6µM*	?
Clc1ccc(OCc2cn3cccnc3n2)c2ncccc12	-4%	?	?	11µM*	?	16µM*
COc1ccc(/C=N/N=C/c2ccc(OC)c(O)c2)cc1O	-4%	-1%	3%	0%	24µM*	-1%
CCCCCCN(C(=O)CCCCCN1C(=O)NC(c2ccc([N+](=O)[O-])cc2)C(C(=O)OCc2ccccc2)=C1C)C(C(=O)NCCCC)C1CCCCC1 (stereo unspecified)	.	.	.	.	.	-2%
COc1ccc2[nH]c3c(NCCC4=CCCCC4)ncnc3c2c1	-2%	-23%	-16%	-34%	11µM*	-3%
Cc1cc(S(=O)(=O)N2CCCOC2CNC(=O)C(=O)NCc2cccs2)ccc1F (stereo unspecified)	.	3%	-9%	.	6%	-6%
Cc1cc(C2=NNC(=NC3CCCCC3)SC2)c(C)n1-c1c(C)n(C)n(-c2ccccc2)c1=O	-8%	-2%	-1%	?	-3%	0%
CN(C)S(=O)(=O)c1ccc(C(=O)NCCC(=O)N2CCCC2)cc1	.	?	9%	.	-1%	6%
CCCCOc1ccc(-c2nc(-c3cccnc3)no2)cc1	-3%	3.5µM*	2µM*	13µM*	4.3µM*	6.5µM*
O=S(=O)(c1ccc(Cl)c(NC(=S)N/N=C/c2c(F)cccc2F)c1)N1CCOCC1	.	-4%	-5%	.	4%	2%
Cc1cccc(N2C(=O)C(CC(=O)Nc3ccccc3)N(C3CCCCC3)C2=O)c1 (stereo unspecified)	.	.	.	10%	-1%	.
CCOc1ccc(OCC)c(NC(=O)Cn2ncc3c4ccccc4n(Cc4ccccc4)c3c2=O)c1	.	.	.	2%	-10%	.
CCOC(=O)c1cnn(-c2cccc(F)c2)c1C1CCNCC1	.	.	.	-7%	-5%	.
CCOC(=O)N1CCC(NC(=O)c2cc(-c3ccc(OC)cc3)nc3ccccc23)CC1	.	-1%	10%	.	4.8µM*	-4%
Cc1cc(C(F)(F)F)c2c(N)c(C(=O)Nc3cc(C)on3)sc2n1	-5%	?	3.5µM*	-43%	?	?
Cc1cc(-c2ccccc2)nc(N/N=C/c2ccc(O)cc2O)n1	.	3%	4%	.	?	0%
COc1ccc(N=Cc2c[nH][nH]c2=O)cc1	-6%	2%	1%[1.84 µM]	-7%	-15%	3%
O=C(NCc1cccs1)C(=O)NCC1OCCCN1S(=O)(=O)c1ccccc1 (stereo unspecified)	-6%	-7%	0%	5.6µM*	5%	-1%
CCOC(=O)c1c(/C=N/Nc2ccccc2)c2sc(C)cc2n1C	.	11%	14%	.	?	.
CCOC(=O)C1CCN(Cc2ccc(OCc3ccccc3)cc2)CC1	.	-3%	4%	.	-16%	-3%
SMILES	Luc counter	NPC1 prom act	Rab9 promoter act	SMN2 splice up	FLuc counter	ELG1 genotox
COc1cc(C=C2C(=O)c3ccccc3C2=O)cc(OC)c1OC	0%	-9%	1%	-21%	?	?
O=C(O)c1cccc(NC(=O)c2ccc(Cl)c(S(=O)(=O)N3CCCCCC3)c2)c1	0%	0.32µM*	0.35µM*	8.9µM*	0.11µM*	2.3µM*
Cc1cc(N/N=C/c2ccccc2O)c2ccccc2n1	.	4%	-4%	.	15µM*	11%
CCOC(=O)c1ccc(NC(=O)N(CC)CC)cc1	1%	?	2.5µM*	11µM*	19µM*	16µM*
CCC(C)NC(=O)c1cc2cc3ccc(OC)cc3nc2s1 (stereo unspecified)	-8%	0.56µM*	0.35µM*	13µM*	3µM*	?
O=C(N/N=C/c1ccc([N+](=O)[O-])s1)c1ccccc1	-2%	-11%	-23%	-45%	-15%	-7%
CCOCCc1nnc(NC(=O)C(=O)c2cc(C)n(-c3cccc(C)c3)c2C)s1	.	.	.	.	-3%	.
CCN(C(=O)CSc1nc2ccccc2n1CC(=O)NCc1ccc(OC)cc1)c1ccccc1	.	.	.	.	-15%	.
Cc1cc(C)n2c(Nc3cccc(C(F)(F)F)c3)c(-c3ccsc3)nc2n1	.	.	.	-13%	0%	.
COc1ccc(-c2[nH]nc3nc(-c4cc(OC)c(OC)c(OC)c4)cc(C(=O)O)c23)cc1	.	.	.	.	2.7µM*	.
CN(Cc1nc(-c2ccccc2)no1)C1CCOCC1	.	2.5µM*	?	.	17µM*	?
O=[N+]([O-])c1cccc(-c2noc(-c3cccs3)n2)c1	.	3.5µM*	2.5µM*	.	2.7µM*	15µM*
O=C(COc1ccc(Cl)cc1Cl)Nc1ccc(CN2CCOCC2)cc1	.	-1%	-3%	.	-19%	1%
Cc1ccc(C(=O)NC(=S)Nc2ccccc2C(F)(F)F)cc1C	0%	3%	-2%	-17%	24µM*	1%
Cc1ccc(Nc2cc(-c3ccccc3)nc(C)n2)cc1	.	.	.	.	24µM*	.
CC(=O)c1cccc(NC(=O)COc2ccccc2)c1	-1%	12%	-6%	-6%	?	?
COCOc1cc(OC)ccc1C(=O)/C=C/c1cccc(C(F)(F)F)c1	3%	.	.	-4%	.	.
CC(=O)C(/C=N/c1cc(-c2ccc(C)cc2)nn1-c1ccccc1)=C(\C)O	-13%	4µM*	4µM*	?	?	?
c1ccc2sc(SSc3nc4ccccc4s3)nc2c1	.	.	.	1%	.	.
CC(C)Oc1ccc(CNC(=O)CCCn2c(=O)c3cccn3c3cccnc32)cc1	.	.	.	.	-12%	.
Cc1oc(-c2ccccc2F)nc1Cn1c(SCc2cccc(Cl)c2)nc2ccncc21	.	.	.	10%	?	.
O=C(CSc1nnc(-c2cccc(F)c2)o1)N1CCCC1	.	?	?	.	?	8%
COc1ccc(-n2cc(CN[C@H]3CCCCNC3=O)c(-c3cccc(F)c3)n2)cc1	.	-1%	0%	.	17µM*	-2%
Cc1cc(C)cc(NC(=O)c2sc3nc(C)cc(C)c3c2N)c1	.	1.8µM*	3.2µM*	.	9.5µM*	?
CCC(=O)Nc1cccc(NC(=O)c2cc3ccccc3o2)c1	-14%	2µM*	0.71µM*	?	2.4µM*	?
COc1cccc(-c2noc(-c3ccc(Cl)nc3)n2)c1	-13%	3.5µM*	?	?	?	?
CC1=C(C(N)=O)N2C(=O)[C@@H](NC(=O)Cc3ccccc3)C2SC1 (stereo partly specified)	-2%	.	.	-8%	.	.
